# Experimental data published in the supplement of paper PMC8728848.
# The sample as a whole holds a higher share of the strongest signals than the screen did.
# B1: Gal 7 (Homo sapiens) (protein)
# chain: MSNVPHKSSLPEGIRPGTVLRIRGLVPPNASRFHVNLLCGEEGGSDAALHFNPRLDTSEVVFNSKEGGSWGREESGPGVPFGRGQPFEVLIIASDDGFKAVVGDAQYHHFRHRLPLARVRLVEVGGDVQLDSVRIF
# Experiments:
# Assay in all cases: glycan array binding signal (z-score within array); higher = stronger binding
# Settings in all cases: glycan notation: IUPAC condensed, linker removed; mutation: R74S
# [1] = target: Fuc(a1-2)Gal(b1-3)GlcNAc(b1-3)[Neu5Ac(a2-6)Gal(b1-4)GlcNAc(b1-6)]Gal(b1-4)Glc
# How it was run: (§1)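 Columns mapping to the same glycan were averaged after glycan names were converted to IUPAC-condensed notation. The data come from 3228 arrays in the Consortium for Functional Glycomics database, limited to those with an available protein sequence. Binding is reported as a within-array Z-score averaged across arrays of one protein sequence and across linkers.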
# Fuc(a1-2)Gal(b1-4)GlcNAc = target: Fuc(a1-2)Gal(b1-4)GlcNAc
# How it was run: as §1
# [2] = target: Fuc(a1-2)Gal(b1-4)GlcNAc(b1-2)Man(a1-3)[Fuc(a1-2)Gal(b1-4)GlcNAc(b1-2)Man(a1-6)]Man(b1-4)GlcNAc(b1-4)[Fuc(a1-6)]GlcNAc
# How it was run: as §1
# [3] = target: Fuc(a1-2)Gal(b1-4)GlcNAc(b1-3)Gal(b1-4)GlcNAc(b1-2)Man(a1-3)[Fuc(a1-2)Gal(b1-4)GlcNAc(b1-3)Gal(b1-4)GlcNAc(b1-2)Man(a1-6)]Man(b1-4)GlcNAc(b1-4)GlcNAc
# How it was run: as §1
# [4] = target: Fuc(a1-2)Gal(b1-4)GlcNAc(b1-6)GalNAc
# How it was run: as §1
# [5] = target: Fuc(a1-2)Gal(b1-4)[Fuc(a1-3)]GlcNAc(b1-3)Gal(b1-4)[Fuc(a1-3)]GlcNAc(b1-3)Gal(b1-4)[Fuc(a1-3)]GlcNAc
# How it was run: as §1
# [6] = target: Fuc(a1-2)Gal6S(b1-4)Glc6S
# How it was run: as §1
# [7] = target: Fuc(a1-2)[Gal(a1-3)]Gal(b1-3)GlcNAc(b1-6)GalNAc
# How it was run: as §1
# [8] = target: Fuc(a1-2)[Gal(a1-3)]Gal(b1-4)GlcNAc
# How it was run: as §1
# [9] = target: Fuc(a1-2)[GalNAc(a1-3)]Gal(b1-3)GlcNAc(b1-2)Man(a1-3)[Fuc(a1-2)[GalNAc(a1-3)]Gal(b1-3)GlcNAc(b1-2)Man(a1-6)]Man(b1-4)GlcNAc(b1-4)GlcNAc
# How it was run: as §1
# [10] = target: Fuc(a1-2)[GalNAc(a1-3)]Gal(b1-4)GlcNAc(b1-3)Gal(b1-4)GlcNAc(b1-3)Gal(b1-4)GlcNAc
# How it was run: as §1
# [11] = target: Fuc(a1-3)[Gal(b1-4)]GlcNAc(b1-6)[Gal(b1-3)GlcNAc(b1-3)]Gal(b1-4)Glc
# How it was run: as §1
# Gal(a1-3)Gal(b1-4)Glc = target: Gal(a1-3)Gal(b1-4)Glc
# How it was run: as §1
# [12] = target: Gal(a1-4)Gal(b1-3)GlcNAc(b1-2)Man(a1-3)[Gal(a1-4)Gal(b1-3)GlcNAc(b1-2)Man(a1-6)]Man(b1-4)GlcNAc(b1-4)GlcNAc
# How it was run: as §1
# Gal(b1-3)Gal(b1-4)GlcNAc = target: Gal(b1-3)Gal(b1-4)GlcNAc
# How it was run: as §1
# Gal(b1-3)GalNAc = target: Gal(b1-3)GalNAc
# How it was run: as §1
# [13] = target: Gal(b1-3)GlcNAc(b1-2)Man(a1-3)[Gal(b1-3)GlcNAc(b1-2)Man(a1-6)]Man(b1-4)GlcNAc(b1-4)[Fuc(a1-6)]GlcNAc
# How it was run: as §1
# Gal(b1-3)GlcNAc6S = target: Gal(b1-3)GlcNAc6S
# How it was run: as §1
# [14] = target: Gal(b1-3)[Fuc(a1-4)]GlcNAc(b1-6)GalNAc
# How it was run: as §1
# [15] = target: Gal(b1-3)[Neu5Ac(a2-6)]GlcNAc(b1-4)Gal(b1-4)Glc
# How it was run: as §1
# [16] = target: Gal(b1-4)GalNAc(a1-3)[Fuc(a1-2)]Gal(b1-4)GlcNAc
# How it was run: as §1
# [17] = target: Gal(b1-4)GlcNAc(b1-3)Gal(b1-4)GlcNAc(b1-2)Man(a1-3)[Gal(b1-4)GlcNAc(b1-3)Gal(b1-4)GlcNAc(b1-2)Man(a1-6)]Man(b1-4)GlcNAc(b1-4)GlcNAc
# How it was run: as §1
# [18] = target: Gal(b1-4)GlcNAc(b1-3)Gal(b1-4)GlcNAc(b1-2)[Gal(b1-4)GlcNAc(b1-3)Gal(b1-4)GlcNAc(b1-6)]Man(a1-6)[Gal(b1-4)GlcNAc(b1-3)Gal(b1-4)GlcNAc(b1-2)Man(a1-3)]Man(b1-4)GlcNAc(b1-4)GlcNAc
# How it was run: as §1
# [19] = target: Gal(b1-4)GlcNAc(b1-3)Gal(b1-4)GlcNAc(b1-3)Gal(b1-4)GlcNAc(b1-2)[Gal(b1-4)GlcNAc(b1-3)Gal(b1-4)GlcNAc(b1-3)Gal(b1-4)GlcNAc(b1-6)]Man(a1-6)[Gal(b1-4)GlcNAc(b1-3)Gal(b1-4)GlcNAc(b1-3)Gal(b1-4)GlcNAc(b1-2)Man(a1-3)]Man(b1-4)GlcNAc(b1-4)[Fuc(a1-6)]GlcNAc
# How it was run: as §1
# [20] = target: Gal(b1-4)GlcNAc(b1-3)Gal(b1-4)GlcNAc(b1-3)Gal(b1-4)GlcNAc(b1-3)Gal(b1-4)GlcNAc(b1-2)Man(a1-3)[Gal(b1-4)GlcNAc(b1-3)Gal(b1-4)GlcNAc(b1-3)Gal(b1-4)GlcNAc(b1-3)Gal(b1-4)GlcNAc(b1-2)Man(a1-6)]Man(b1-4)GlcNAc(b1-4)GlcNAc
# How it was run: as §1
binder,measurement,setting,value
B1,glycan array binding signal (z-score),[1],0.022
same,glycan array binding signal (z-score),Fuc(a1-2)Gal(b1-4)GlcNAc,-0.214
same,glycan array binding signal (z-score),[2],1.07
same,glycan array binding signal (z-score),[3],13.1
same,glycan array binding signal (z-score),[4],0.439
same,glycan array binding signal (z-score),[5],0.209
same,glycan array binding signal (z-score),[6],0.38
same,glycan array binding signal (z-score),[7],-0.325
same,glycan array binding signal (z-score),[8],-0.56
same,glycan array binding signal (z-score),[9],-0.27
same,glycan array binding signal (z-score),[10],-0.239
same,glycan array binding signal (z-score),[11],0.106
same,glycan array binding signal (z-score),Gal(a1-3)Gal(b1-4)Glc,0.28
same,glycan array binding signal (z-score),[12],-0.347
same,glycan array binding signal (z-score),Gal(b1-3)Gal(b1-4)GlcNAc,-0.425
same,glycan array binding signal (z-score),Gal(b1-3)GalNAc,-0.37
same,glycan array binding signal (z-score),[13],0.404
same,glycan array binding signal (z-score),Gal(b1-3)GlcNAc6S,-0.422
same,glycan array binding signal (z-score),[14],-0.149
same,glycan array binding signal (z-score),[15],-0.354
same,glycan array binding signal (z-score),[16],-0.282
same,glycan array binding signal (z-score),[17],3.67
same,glycan array binding signal (z-score),[18],1.49
same,glycan array binding signal (z-score),[19],3.31
same,glycan array binding signal (z-score),[20],5.53
